Rows were chosen to be rich in hits. Some 3.4% of all compounds tested hit in one or more screens of this group.
Mcl1-Noxa inh – Mcl-1/Noxa binding inhibitors, primary screen, biochemical, TR-FRET, 1536-well; TR-FRET Mcl-1/Noxa peptide binding, 2 h; inhibition, % at 21.7 µM; 1.5% of 220,000 active; AID 1022, 2008;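 active = compounds that cut the protein-peptide binding signal by more than 50% relative to plate controls in a single-dose test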;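 note: His-tagged Mcl-1 with rhodamine Noxa BH3 peptide and terbium anti-His antibody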
Target sequence (Q07820 whole entry, looked up): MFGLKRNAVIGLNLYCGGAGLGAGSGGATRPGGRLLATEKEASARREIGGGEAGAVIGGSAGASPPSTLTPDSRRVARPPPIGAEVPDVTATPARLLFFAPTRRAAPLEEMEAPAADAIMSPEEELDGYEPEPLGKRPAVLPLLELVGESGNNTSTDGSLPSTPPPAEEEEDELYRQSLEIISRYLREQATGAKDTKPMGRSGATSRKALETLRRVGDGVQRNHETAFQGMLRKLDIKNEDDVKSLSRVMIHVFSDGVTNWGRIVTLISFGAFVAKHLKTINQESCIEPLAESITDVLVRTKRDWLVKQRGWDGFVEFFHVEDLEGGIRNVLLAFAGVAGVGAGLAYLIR
Calpain2 inh – inhibitors of pig calpain II, primary screen, biochemical, fluorogenic peptide substrate, 1536-well. purified calpain II, 30 min. inhibition, % at 16 µM. 0.37% of 220,000 active. AID 1236, 2008;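 active = inhibition above about 50%, limit read from the data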
Mcl1 Bid PPI – Mcl-1/Bid binding inhibitors, primary screen, biochemical, TR-FRET, 1536-well; inhibition, % at 21.7 µM; Induced myeloid leukemia cell differentiation protein Mcl-1 (Homo sapiens), Q07820; TR-FRET Mcl-1/Bid-Dy647 peptide binding; 0.97% of 220,000 active;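 active = compounds that cut the binding signal by more than half at the single screening dose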;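 note: His-tagged Mcl-1 with europium anti-His antibody binding Bid BH3 peptide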
14-3-3 Bad PPI – inhibitors of 14-3-3 zeta/Bad binding, primary screen, biochemical, TR-FRET, bovine 14-3-3 zeta | 14-3-3 protein zeta/delta (Bos taurus), P63103 | TR-FRET 14-3-3zeta/Dy647-pBad peptide displacement, 1 h | inhibition, % at 21.7 µM | 0.71% of 220,000 active;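 active = inhibition above about 70%, limit read from the data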
Target sequence (P63103 whole entry, looked up): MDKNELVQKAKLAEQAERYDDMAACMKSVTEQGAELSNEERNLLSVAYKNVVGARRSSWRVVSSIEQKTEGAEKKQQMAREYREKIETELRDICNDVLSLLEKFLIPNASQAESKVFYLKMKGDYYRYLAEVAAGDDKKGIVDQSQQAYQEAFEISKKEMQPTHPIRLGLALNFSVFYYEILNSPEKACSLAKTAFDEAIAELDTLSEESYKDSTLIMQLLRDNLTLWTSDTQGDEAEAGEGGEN
Mcl-1 Bim block – inhibitors of Bim peptide binding to Mcl-1, primary screen, biochemical, bead-based flow cytometry, multiplex; Bim peptide-Mcl-1 binding; inhibition, % at 10 µM; Induced myeloid leukemia cell differentiation protein Mcl-1 (Homo sapiens), Q07820; 0.1% of 190,000 active; AID 1009, 2008; in the data active = inhibition above about 40%
NCF1 inh – p47phox/p22phox peptide binding inhibitors, primary screen, biochemical, uHTS, NADPH oxidase regulatory subunit; Neutrophil cytosol factor 1 (Homo sapiens), P14598; fluorescence polarization, 2 h; AID 1274, 2008; inhibition, % at 24.7 µM; 0.53% of 220,000 active;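 active = inhibition above about 30%, limit read from the data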
A number is an active result; i = inactive; nt = no result shown.

SMILES	Mcl1-Noxa inh	Calpain2 inh	Mcl1 Bid PPI	14-3-3 Bad PPI	Mcl-1 Bim block	NCF1 inh
COc1ccc2nc(/C(C#N)=C\c3ccc(Oc4ccc([N+](=O)[O-])cn4)cc3)[nH]c2c1	72	i	58	i	i	i
CC(=O)SCC(Cc1ccccc1)C(=O)NCC(=O)OCc1ccccc1 (stereo unspecified)	i	i	i	i	i	i
CCOCCCNCC(=O)Nc1ccccc1N1CCOCC1	i	i	i	71.0	i	i
O=C(CN1CCOCC1)NCc1ccccc1	i	i	i	i	i	42.6
COc1ccc(NC(=O)c2cc(C3CC3)on2)c(OC)c1	i	i	85.3	i	i	i
Nc1nc(N)c(N=Nc2ccc(S(N)(=O)=O)cc2)c(=O)[nH]1	i	i	i	i	nt	i
COc1ccc(S(=O)(=O)/N=C2/C=CC(=O)C(C)=C2C)cc1	67.0	i	i	i	i	i
Cc1cc(C)n2nc(C(=O)N/N=C/c3ccco3)nc2n1	i	i	i	i	nt	i
CC(=O)NC1C(=O)N=C(SC(C)C(=O)Nc2cccc(Cl)c2)NC1=O (stereo unspecified)	i	i	i	87.4	i	i
CCOC1(c2ccccc2)CC1C(=O)N/N=C/c1cccc([N+](=O)[O-])c1 (stereo unspecified)	i	i	i	i	nt	i
CCN(CC)C(=O)COC(=O)c1cc(-c2ccc(OC)cc2)nc2ccccc12	i	i	97	i	i	i
Cc1ccc(NC(=S)N(Cc2ccc(Br)cc2)Cc2ccc(C(=O)O)cc2)cc1C	i	i	i	i	i	i
Oc1ccccc1NCC(O)Cn1ccc2ccccc21 (stereo unspecified)	74	i	i	i	i	i
CC(=O)N1c2ccccc2Nc2ccccc21	i	i	i	i	i	i
CCc1ccc(OCc2nnc(SCCN3CCOCC3)n2CC)cc1	i	i	58	i	i	i
COc1nc(OC)nc(N2CCC(C(=O)NCc3cccs3)CC2)n1	i	i	i	84.1	i	i
CC(=O)Nc1cccc(OCC(=O)Nc2sccc2C(N)=O)c1	52	i	i	i	nt	i
Cc1cs/c(=N\N=C2CCCCC2)n1Cc1ccco1	i	i	i	i	i	i
COc1cccc(CN(C)CC(=O)Nc2cccc(C(F)(F)F)c2)c1OC	i	63.0	i	i	i	i
Oc1ccccc1N=Cc1ccc[nH]1	i	i	i	i	i	i
CC(=O)C(C(C)=O)c1c(Cl)c(O)c(O)c2c(C(=O)c3ccccc3)coc12	56.5	i	i	i	i	i
COc1cc(NC(=O)c2noc3c2CCC3)c(OC)cc1Cl	62.8	i	i	i	i	i
CCN(CCO)c1nc(SC)nc2c1sc1nc(-c3ccco3)c3c(c12)CCC3	99	i	52	i	i	i
CCn1cc(C(=O)Nc2sc(C)c(C)c2C(=O)OC)cn1	i	i	i	i	i	i
COc1ccc(-c2cc(=O)oc3cc(OCC(C)=O)ccc23)cc1	i	i	i	i	i	i
SMILES	Mcl1-Noxa inh	Calpain2 inh	Mcl1 Bid PPI	14-3-3 Bad PPI	Mcl-1 Bim block	NCF1 inh
O=C(N/N=C/c1cc(Br)c(Br)o1)c1ccc2c(c1)OCCO2	57	i	i	i	nt	i
Cc1ccc2nc3c(c(Nc4ccc5c(c4)OCCO5)c2c1)CCC3	56	i	i	i	i	i
O=C1c2ccccc2C(=O)N1CCCCN(C(=O)c1cccc([N+](=O)[O-])c1)c1ccc(Cl)cc1	i	i	54	i	i	i
CCCC(c1nnnn1C(C)(C)CC)N1CCN(C2CCCC2)CC1 (stereo unspecified)	i	i	i	73	i	i
O=C(CCSc1ccccc1)NC1CCCCCC1	i	i	i	i	i	i
COc1cc(C(=O)Nc2ccc(Br)cc2C(=O)c2cc(OC)c(OC)c(OC)c2)cc(OC)c1OC	i	i	i	i	i	i
Cc1ccc(/C=c2/sc3nnc(-c4ccccc4Cl)n3c2=O)o1	i	i	i	i	i	i
O=C(O)CCC(=O)N1N=C(c2ccc(Br)cc2)CC1c1cccs1 (stereo unspecified)	i	i	i	82.1	i	i
O=C(NNS(=O)(=O)c1ccc2ccccc2c1)c1cccnc1	i	i	i	i	i	i
O=S(=O)(Nc1ccncc1Cl)c1ccc2ccccc2c1	i	i	i	72	i	i
CC(C)(C)c1ccc(COc2ccsc2C(=O)O)cc1	i	i	i	i	i	i
CCOc1cc(/C=N/NC(=O)C(N)=O)cc(Br)c1O	i	i	i	i	i	i
OC(COCC1COc2ccccc2O1)CN1CCN(c2ccccn2)CC1 (stereo unspecified)	i	i	i	80	i	i
O=C(Nc1ccc(Br)cc1)c1cccn1-c1ncc(C(F)(F)F)cc1Cl	i	i	i	i	i	i
O=C1C2C3C=CC(CC3)C2C(=O)N1/N=C/c1ccc(O)c(O)c1 (stereo unspecified)	i	i	i	i	i	i
COc1ccc(OCCNC(=O)c2ccccc2OCC(=O)Nc2ccc(NC(C)=O)cc2)cc1	i	i	i	i	i	i
S=c1[nH]nc(C2(c3ccccc3)CCCC2)o1	i	i	i	i	nt	i
COc1cccc(NC(=O)CSc2nc3ccccc3n2C)c1	i	i	85	i	i	i
COC(=O)CSc1nc2cc(OC)ccc2n1C	i	i	i	i	nt	i
CCOc1ccccc1NC(=O)C(Sc1ccccc1)c1ccccc1 (stereo unspecified)	i	i	i	i	i	52.8
Cc1cccc(NS(=O)(=O)c2cc(C(=O)OC(C)C(=O)NCc3ccc4c(c3)OCO4)ccc2C)c1 (stereo unspecified)	i	i	i	i	i	i
COc1cc(/C=C2/NC(=O)N(Cc3ccccc3F)C2=O)cc(OC)c1O	57	i	i	i	51	i
O=C(C1=C(O)C(=O)N(c2ncccn2)C1c1ccc(Cl)c(Cl)c1)c1ccco1 (stereo unspecified)	i	i	i	i	i	i
CC(=O)c1sc(Nc2nc3ccc(F)cc3s2)nc1C	nt	nt	nt	nt	i	nt
COc1ccc2oc(=O)c(/C(C)=N/Nc3nc(-c4cc(C)ccc4C)cs3)cc2c1	i	i	i	i	i	i
CNC(=O)CC1C(=O)N(c2ccc(OC)cc2)C(=S)N1NC(=O)c1cccc(F)c1 (stereo unspecified)	i	i	98.9	i	nt	i
CN(C)c1ccc(C(CNS(=O)(=O)c2ccc(F)c(F)c2)c2c[nH]c3ccccc23)cc1 (stereo unspecified)	i	i	i	i	i	i
COc1ccc(C(=O)C2CCCN(Cc3cn[nH]c3-c3ccc(F)cc3)C2)cc1OC (stereo unspecified)	i	i	96	i	i	i
CC1CN(C(=S)NC(=O)c2ccco2)CC(C)O1 (stereo unspecified)	i	i	i	i	i	i
CCOC(=O)c1c2n(c3ccc(OC(C)=O)cc13)CCC2	i	i	i	i	i	38

Assay outcomes as filed in PubChem BioAssay.
